Several values for one entry are separate records, joined by “and”; a condition that tells them apart may be missing. Equal values may be shown once. In all, about 5,500 compounds went through this assay and about 2,000 (36%) were called active. Another 18% or so got no clear call; they are omitted. Cut-off read from the data, not from the text of the source: active = normalized growth mostly below about 0.91 (no sharp cut-off); inconclusive = no clear call, values can overlap the other calls; inactive = mostly above about 0.92. This is one part of the list.
Test: chemical genetic growth profiling, strain panel (AID 1159580);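 note: tested at 20 µM; growth read once vehicle control cultures reached saturation at 30 °C; 1 = growth at the plate median or of vehicle wells; lower values mean less growth of the strain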
Conditions: S. cerevisiae deletion strains, growth OD

Measured: normalized growth

NC1(C(=O)O)CC1
inactive: locus YAL013W, strain DEP1, active compounds read low 1 | locus YAL021C, strain ccr4, active compounds read low 1.04 | locus YAL026C, strain drs2, active compounds read low 1.04 | locus YAL030W, strain snc1, active compounds read low 1.02 | locus YAL040C, strain CLN3, active compounds read low 0.98 | locus YBL061C, strain skt5, active compounds read low 1.04 | locus YBR009C, strain hhf1, active compounds read low 1.02 | locus YBR021W, strain FUR4, active compounds read low 1.01 | locus YBR023C, strain chs3, active compounds read low 1.03 | locus YBR171W, strain sec66, active compounds read low 1.04 | locus YBR229C, strain ROT2, active compounds read low 1.01 | locus YBR231C, strain swc5, active compounds read low 1.02 | locus YBR279W, strain paf1, active compounds read low 1.02 | locus YCL011C, strain gbp2, active compounds read low 1.02 | locus YCL016C, strain dcc1, active compounds read low 1.04 | locus YCL029C, strain bik1, active compounds read low 1.02 | locus YCL061C, strain MRC1, active compounds read low 1.02 | locus YCL069W, strain vba3, active compounds read low 1.02 | locus YCR088W, strain abp1, active compounds read low 1.02 | locus YDL005C, strain med2, active compounds read low 1.03 | locus YDL035C, strain GPR1, active compounds read low 1.03 | locus YDL040C, strain nat1, active compounds read low 1.02 | locus YDL074C, strain BRE1, active compounds read low 1.01 | locus YDL101C, strain DUN1, active compounds read low 1.01 | locus YDL134C, strain PPH21, active compounds read low 1.01 | locus YDL185W, strain tfp1, active compounds read low 1.03 | locus YDL192W, strain arf1, active compounds read low 1.02 | locus YDR001C, strain nth1, active compounds read low 1.02 | locus YDR069C, strain doa4, active compounds read low 1.04 | locus YDR101C, strain arx1, active compounds read low 1 | locus YDR137W, strain rgp1, active compounds read low 1.06 | locus YDR150W, strain NUM1, active compounds read low 1.01 | locus YDR159W, strain sac3, active compounds read low 1.02 | locus YDR162C, strain NBP2, active compounds read low 1.03 | locus YDR195W, strain ref2 1.02 | locus YDR297W, strain sur2, active compounds read low 1.03 | locus YDR318W, strain mcm21, active compounds read low 1.03 | locus YDR334W, strain swr1, active compounds read low 1.03 | locus YDR335W, strain msn5, active compounds read low 1.04 | locus YDR363W, strain ESC2, active compounds read low 0.986 | locus YDR388W, active compounds read low 1.01 | locus YDR392W, strain spt3, active compounds read low 1.05 | locus YDR502C, strain sam2, active compounds read low 1.02 | locus YEL003W, strain gim4, active compounds read low 1.02 | locus YEL037C, strain rad23, active compounds read low 1.02 | locus YEL061C, strain CIN8 (second series), active compounds read low 1.03 | locus YEL061C, strain CIN8, active compounds read low 1 | locus YER002W, strain NOP16, active compounds read low 0.981 | locus YER015W, strain faa2, active compounds read low 1.03 | locus YER016W, strain bim1, active compounds read low 1.04 | locus YER110C, active compounds read low 1.03 | locus YER111C, strain swi4, active compounds read low 1.01 | locus YER155C, strain BEM2 (second series), active compounds read low 1.02 | locus YER155C, strain BEM2, active compounds read low 0.998 | locus YER167W, strain BCK2, active compounds read low 1.05 | locus YFR010W, strain ubp6, active compounds read low 1.01 | locus YGL078C, strain dbp3, active compounds read low 1.02 | locus YGL086W, strain mad1, active compounds read low 1.03 | locus YGL167C, strain pmr1, active compounds read low 1.04 | locus YGL173C, strain kem1, active compounds read low 1.03 | locus YGL227W, strain vid30, active compounds read low 1.02 | locus YGL240W, strain doc1, active compounds read low 1.01 | locus YGL248W, strain PDE1, active compounds read low 1.01 | locus YGL253W, strain hxk2, active compounds read low 1.04 | locus YGR078C, strain PAC10, active compounds read low 1.02 and 0.978 | locus YGR135W, strain pre9, active compounds read low 1.03 | locus YGR229C, strain SMI1, active compounds read low 1.01 | locus YGR252W, strain gcn5, active compounds read low 1.04 | locus YHR013C, strain ard1, active compounds read low 1.06 | locus YHR027C, strain rpn1, active compounds read low 1.04 | locus YHR030C, strain SLT2, active compounds read low 1 and 1.03 | locus YHR079C, strain IRE1 (second series), active compounds read low 1.01 | locus YHR079C, strain IRE1, active compounds read low 1.03 | locus YHR094C, strain hxt1, active compounds read low 1.01 | locus YHR129C, strain ARP1, active compounds read low 1 | locus YHR142W, strain chs7, active compounds read low 1.05 | locus YHR200W, strain rpn10, active compounds read low 1.03 | locus YIL066C, strain RNR3, active compounds read low 1.02 | locus YIL073C, strain SPO22, active compounds read low 1.11 | locus YIL125W, strain kgd1, active compounds read low 1 | locus YIR030C, strain dcg1, active compounds read low 1.01 | locus YJL092W, strain hpr5, active compounds read low 1.02 | locus YJL095W, strain BCK1 (second series), active compounds read low 1.02 | locus YJL095W, strain BCK1, active compounds read low 1.02 and 1.04 | locus YJL115W, strain asf1, active compounds read low 1.03 | locus YJL129C, strain trk1, active compounds read low 1.05 | locus YJL134W, strain LCB3, active compounds read low 1 | locus YJL154C, strain vps35, active compounds read low 1.01 | locus YJL164C, strain tpk1, active compounds read low 1.02 | locus YJL166W, strain qcr8, active compounds read low 1.01 | locus YJL168C, strain set2, active compounds read low 1.02 | locus YJL187C, strain SWE1 (second series), active compounds read low 1.01 | locus YJL187C, strain SWE1, active compounds read low 1.01 | locus YJR043C, strain POL32, active compounds read low 1.01 | locus YJR066W, strain TOR1, active compounds read low 0.98
